# Experimental data: the supplement of paper PMC4466140
# B1: unnamed (peptide)
# chain: NSVPIMPTLPPRPYI
# B2: unnamed (peptide)
# chain: NQARKPFLLPATELS
# B3: unnamed (peptide)
# chain: SRQAIPPPVPNRPGG
# Columns and labels:
# Experiment in all cases: SPOT peptide array binding signal intensity (averaged, normalized) (arbitrary units (background-subtracted, floor 0; scale differs between SH3 domains)); higher = stronger binding of the SH3 domain to the peptide
# SpBzz1-D2 = target: SpBzz1-D2
# How it was run: (§1)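 Binding signal refers to normalized, background-subtracted spot intensity averaged over replicates, expressed in arbitrary units that differ between domains. GST-fused SH3 domains from four yeast species were incubated at 10 μg/ml overnight at 4°C on cellulose membranes of synthetic 15-mer peptides with cysteines replaced by serines. Bound protein was detected with anti-GST antibody, an HRP anti-mouse secondary and luminol, and quantified with Genespotter.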
# SpCyk3 = target: SpCyk3
# How it was run: as §1
# SpHof1 = target: SpHof1
# How it was run: as §1
# SpHof1-2 = target: SpHof1-2
# How it was run: as §1
# SpHof1-3 = target: SpHof1-3
# How it was run: as §1
# SpHse1 = target: SpHse1
# How it was run: as §1
# SpLsb1 = target: SpLsb1
# How it was run: as §1
# SpLsb4 = target: SpLsb4
# How it was run: as §1
# SpMyo1 = target: SpMyo1
# How it was run: as §1
# SpNbp2 = target: SpNbp2
# How it was run: as §1
# SpPex13 = target: SpPex13
# How it was run: as §1
# SpRvs167 = target: SpRvs167
# How it was run: as §1
# SpSla1-D1-D2 = target: SpSla1-D1-D2
# How it was run: as §1
# SpSla1-D3 = target: SpSla1-D3
# How it was run: as §1
# AgAbp1 = target: AgAbp1
# How it was run: as §1
# AgBbc1 = target: AgBbc1
# How it was run: as §1
# AgBem1-D1 = target: AgBem1-D1
# How it was run: as §1
# AgBzz1-D1 = target: AgBzz1-D1
# How it was run: as §1
# AgBzz1-D2 = target: AgBzz1-D2
# How it was run: as §1
# AgCyk3 = target: AgCyk3
# How it was run: as §1
# AgFus1 = target: AgFus1
# How it was run: as §1
# AgHof1 = target: AgHof1
# How it was run: as §1
# AgHse1 = target: AgHse1
# How it was run: as §1
# AgLsb1 = target: AgLsb1
# How it was run: as §1
# AgLsb4 = target: AgLsb4
# How it was run: as §1
# AgMyo5 = target: AgMyo5
# How it was run: as §1
# AgNbp2 = target: AgNbp2
# How it was run: as §1
# AgRvs167 = target: AgRvs167
# How it was run: as §1
# AgSho1 = target: AgSho1
# How it was run: as §1
# AgSla1-D1-D2 = target: AgSla1-D1-D2
# How it was run: as §1
# AgSla1-D3 = target: AgSla1-D3
# How it was run: as §1
# CaAbp1-D1 = target: CaAbp1-D1
# How it was run: as §1
# CaAbp1-D2 = target: CaAbp1-D2
# How it was run: as §1
# CaBbc1 = target: CaBbc1
# How it was run: as §1
# CaBem1-D1 = target: CaBem1-D1
# How it was run: as §1
# CaBzz1-D1 = target: CaBzz1-D1
# How it was run: as §1
# CaBzz1-D2 = target: CaBzz1-D2
# How it was run: as §1
# CaCyk3 = target: CaCyk3
# How it was run: as §1
# CaFus1 = target: CaFus1
# How it was run: as §1
# CaHof1 = target: CaHof1
# How it was run: as §1
# CaHse1 = target: CaHse1
# How it was run: as §1
# CaLsb1 = target: CaLsb1
# How it was run: as §1
# CaLsb4 = target: CaLsb4
# How it was run: as §1
# CaMyo5 = target: CaMyo5
# How it was run: as §1
# CaNbp2 = target: CaNbp2
# How it was run: as §1
# CaRvs167 = target: CaRvs167
# How it was run: as §1
# CaRvs167-3 = target: CaRvs167-3
# How it was run: as §1
# CaSho1 = target: CaSho1
# How it was run: as §1
# CaSla1-D1-D2 = target: CaSla1-D1-D2
# How it was run: as §1
# CaSla1-D3 = target: CaSla1-D3
# How it was run: as §1
# ScAbp1 = target: ScAbp1
# How it was run: as §1
# ScBbc1 = target: ScBbc1
# How it was run: as §1
# ScBem1-D1 = target: ScBem1-D1
# How it was run: as §1
# ScBzz1-D1 = target: ScBzz1-D1
# How it was run: as §1
# ScBzz1-D2 = target: ScBzz1-D2
# How it was run: as §1
# ScCyk3 = target: ScCyk3
# How it was run: as §1
# ScFus1 = target: ScFus1
# How it was run: as §1
# ScHof1 = target: ScHof1
# How it was run: as §1
# ScHse1 = target: ScHse1
# How it was run: as §1
# ScLsb1 = target: ScLsb1
# How it was run: as §1
# ScLsb2 = target: ScLsb2
# How it was run: as §1
# ScLsb3 = target: ScLsb3
# How it was run: as §1
# ScLsb4 = target: ScLsb4
# How it was run: as §1
# ScMyo3 = target: ScMyo3
# How it was run: as §1
# ScMyo5 = target: ScMyo5
# How it was run: as §1
# ScNbp2 = target: ScNbp2
# How it was run: as §1
# ScPex13 = target: ScPex13
# How it was run: as §1
# ScRvs167 = target: ScRvs167
# How it was run: as §1
# ScSho1 = target: ScSho1
# How it was run: as §1
# ScSla1-D1-D2 = target: ScSla1-D1-D2
# How it was run: as §1
# ScSla1-D3 = target: ScSla1-D3
# How it was run: as §1
# SpAbp1-D1 = target: SpAbp1-D1
# How it was run: as §1
# SpBbc1 = target: SpBbc1
# How it was run: as §1
# SpBzz1-D1 = target: SpBzz1-D1
# How it was run: as §1
binder,measurement,setting,value
B1,SPOT peptide array binding signal intensity,SpBzz1-D2,0.5
same,SPOT peptide array binding signal intensity,SpCyk3,6
same,SPOT peptide array binding signal intensity,SpHof1,6.5
same,SPOT peptide array binding signal intensity,SpHof1-2,34.5
same,SPOT peptide array binding signal intensity,SpHof1-3,18.8
same,SPOT peptide array binding signal intensity,SpHse1,214
same,SPOT peptide array binding signal intensity,SpLsb1,523
same,SPOT peptide array binding signal intensity,SpLsb4,4060
same,SPOT peptide array binding signal intensity,SpMyo1,378
same,SPOT peptide array binding signal intensity,SpNbp2,76.5
same,SPOT peptide array binding signal intensity,SpPex13,25
same,SPOT peptide array binding signal intensity,SpRvs167,1070
same,SPOT peptide array binding signal intensity,SpSla1-D1-D2,≤ 0
same,SPOT peptide array binding signal intensity,SpSla1-D3,21.5
B2,SPOT peptide array binding signal intensity,AgAbp1,≤ 0
same,SPOT peptide array binding signal intensity,AgBbc1,≤ 0
same,SPOT peptide array binding signal intensity,AgBem1-D1,23.5
same,SPOT peptide array binding signal intensity,AgBzz1-D1,19
same,SPOT peptide array binding signal intensity,AgBzz1-D2,16.5
same,SPOT peptide array binding signal intensity,AgCyk3,≤ 0
same,SPOT peptide array binding signal intensity,AgFus1,≤ 0
same,SPOT peptide array binding signal intensity,AgHof1,11.8
same,SPOT peptide array binding signal intensity,AgHse1,454
same,SPOT peptide array binding signal intensity,AgLsb1,295
same,SPOT peptide array binding signal intensity,AgLsb4,≤ 0
same,SPOT peptide array binding signal intensity,AgMyo5,2
same,SPOT peptide array binding signal intensity,AgNbp2,5
same,SPOT peptide array binding signal intensity,AgRvs167,≤ 0
same,SPOT peptide array binding signal intensity,AgSho1,≤ 0
same,SPOT peptide array binding signal intensity,AgSla1-D1-D2,3
same,SPOT peptide array binding signal intensity,AgSla1-D3,0.5
same,SPOT peptide array binding signal intensity,CaAbp1-D1,225
same,SPOT peptide array binding signal intensity,CaAbp1-D2,17
same,SPOT peptide array binding signal intensity,CaBbc1,≤ 0
same,SPOT peptide array binding signal intensity,CaBem1-D1,≤ 0
same,SPOT peptide array binding signal intensity,CaBzz1-D1,≤ 0
same,SPOT peptide array binding signal intensity,CaBzz1-D2,≤ 0
same,SPOT peptide array binding signal intensity,CaCyk3,1
same,SPOT peptide array binding signal intensity,CaFus1,228
same,SPOT peptide array binding signal intensity,CaHof1,≤ 0
same,SPOT peptide array binding signal intensity,CaHse1,4.75
same,SPOT peptide array binding signal intensity,CaLsb1,0.5
same,SPOT peptide array binding signal intensity,CaLsb4,≤ 0
same,SPOT peptide array binding signal intensity,CaMyo5,3.75
B3,SPOT peptide array binding signal intensity,AgAbp1,≤ 0
same,SPOT peptide array binding signal intensity,AgBbc1,1960
same,SPOT peptide array binding signal intensity,AgBem1-D1,0.5
same,SPOT peptide array binding signal intensity,AgBzz1-D1,280
same,SPOT peptide array binding signal intensity,AgBzz1-D2,15
same,SPOT peptide array binding signal intensity,AgCyk3,≤ 0
same,SPOT peptide array binding signal intensity,AgFus1,≤ 0
same,SPOT peptide array binding signal intensity,AgHof1,39.2
same,SPOT peptide array binding signal intensity,AgHse1,40
same,SPOT peptide array binding signal intensity,AgLsb1,1770
same,SPOT peptide array binding signal intensity,AgLsb4,1590
same,SPOT peptide array binding signal intensity,AgMyo5,74.5
same,SPOT peptide array binding signal intensity,AgNbp2,106
same,SPOT peptide array binding signal intensity,AgRvs167,362
same,SPOT peptide array binding signal intensity,AgSho1,≤ 0
same,SPOT peptide array binding signal intensity,AgSla1-D1-D2,≤ 0
same,SPOT peptide array binding signal intensity,AgSla1-D3,3.5
same,SPOT peptide array binding signal intensity,CaAbp1-D1,156
same,SPOT peptide array binding signal intensity,CaAbp1-D2,8.5
same,SPOT peptide array binding signal intensity,CaBbc1,3020
same,SPOT peptide array binding signal intensity,CaBem1-D1,30
same,SPOT peptide array binding signal intensity,CaBzz1-D1,2510
same,SPOT peptide array binding signal intensity,CaBzz1-D2,346
same,SPOT peptide array binding signal intensity,CaCyk3,359
same,SPOT peptide array binding signal intensity,CaFus1,23
same,SPOT peptide array binding signal intensity,CaHof1,1
same,SPOT peptide array binding signal intensity,CaHse1,101
same,SPOT peptide array binding signal intensity,CaLsb1,3.75
same,SPOT peptide array binding signal intensity,CaLsb4,2960
same,SPOT peptide array binding signal intensity,CaMyo5,2
same,SPOT peptide array binding signal intensity,CaNbp2,50.5
same,SPOT peptide array binding signal intensity,CaRvs167,1340
same,SPOT peptide array binding signal intensity,CaRvs167-3,≤ 0
same,SPOT peptide array binding signal intensity,CaSho1,8
same,SPOT peptide array binding signal intensity,CaSla1-D1-D2,201
same,SPOT peptide array binding signal intensity,CaSla1-D3,0.75
same,SPOT peptide array binding signal intensity,ScAbp1,16
same,SPOT peptide array binding signal intensity,ScBbc1,802
same,SPOT peptide array binding signal intensity,ScBem1-D1,≤ 0
same,SPOT peptide array binding signal intensity,ScBzz1-D1,23
same,SPOT peptide array binding signal intensity,ScBzz1-D2,6
same,SPOT peptide array binding signal intensity,ScCyk3,1
same,SPOT peptide array binding signal intensity,ScFus1,≤ 0
same,SPOT peptide array binding signal intensity,ScHof1,10
same,SPOT peptide array binding signal intensity,ScHse1,≤ 0
same,SPOT peptide array binding signal intensity,ScLsb1,1620
same,SPOT peptide array binding signal intensity,ScLsb2,1320
same,SPOT peptide array binding signal intensity,ScLsb3,3290
same,SPOT peptide array binding signal intensity,ScLsb4,2540
same,SPOT peptide array binding signal intensity,ScMyo3,371
same,SPOT peptide array binding signal intensity,ScMyo5,220
same,SPOT peptide array binding signal intensity,ScNbp2,304
same,SPOT peptide array binding signal intensity,ScPex13,1830
same,SPOT peptide array binding signal intensity,ScRvs167,1980
same,SPOT peptide array binding signal intensity,ScSho1,32
same,SPOT peptide array binding signal intensity,ScSla1-D1-D2,695
same,SPOT peptide array binding signal intensity,ScSla1-D3,9.5
same,SPOT peptide array binding signal intensity,SpAbp1-D1,17
same,SPOT peptide array binding signal intensity,SpBbc1,723
same,SPOT peptide array binding signal intensity,SpBzz1-D1,760
same,SPOT peptide array binding signal intensity,SpBzz1-D2,59.5
same,SPOT peptide array binding signal intensity,SpCyk3,3
same,SPOT peptide array binding signal intensity,SpHof1,≤ 0
same,SPOT peptide array binding signal intensity,SpHof1-2,≤ 0
same,SPOT peptide array binding signal intensity,SpHof1-3,126
same,SPOT peptide array binding signal intensity,SpHse1,≤ 0
same,SPOT peptide array binding signal intensity,SpLsb1,1260
same,SPOT peptide array binding signal intensity,SpLsb4,4790
same,SPOT peptide array binding signal intensity,SpMyo1,120
same,SPOT peptide array binding signal intensity,SpNbp2,≤ 0
same,SPOT peptide array binding signal intensity,SpPex13,≤ 0
same,SPOT peptide array binding signal intensity,SpRvs167,2220
same,SPOT peptide array binding signal intensity,SpSla1-D1-D2,5
same,SPOT peptide array binding signal intensity,SpSla1-D3,≤ 0
